Measured values: PubChem BioAssay AID651702 (NMMLSC, 2012)
The whole screen tested about 360,000 compounds, of which about 2,400 (0.67%) were called active.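 Rule for the calls: active = inhibition above about 55% (limit read from the data); inconclusive = no clear call, values can overlap the other calls; inactive = the rest.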 For the sample, actives were picked, then their nearest neighbours and some compounds at random.

Assay: LAMP-1 surface exposure blockers, TALL-104 cells – cell-based, flow cytometry, MLPCN library, primary screen (AID 651702)
Details: TALL-104 LAMP-1 surface exposure, at 10 µM, stronger effect = higher value, cells stimulated with thapsigargin and PMA

Structure (SMILES) | inhibition
COc1ccc(S(=O)(=O)N(C)C[C@@H]2Oc3ccc(NS(=O)(=O)c4cn(C)cn4)cc3C(=O)N([C@@H](C)CO)C[C@@H]2C)cc1 | -0.8% (inactive)
O=C(NC(=O)c1ccccc1N1CCCCC1)Nc1ccc(Br)cc1 | 84.6% (active)
Cc1cccc(-n2c(Cc3cc(=O)[nH]c(=O)[nH]3)nnc2SCC(=O)Nc2cccc(C(F)(F)F)c2)c1 | -9.1% (inactive)
COCCCn1c(SCC(=O)Nc2oc(C)c3c(C)n[nH]c(=O)c23)nc2sc3c(c2c1=O)CCC3 | -0.6% (inactive)
CCCN(CC1CC1)C(=S)NC(=O)c1ccccc1Br | -2.1% (inactive)
CC(C)(C)c1ccc(C(=O)N2CCN(CCNC(=O)C(=O)Nc3ccc(F)cc3)CC2)cc1 | -0.5% (inactive)
O=c1[nH]c(=S)[nH]c(O)c1/C=C1\C=Nc2ccccc21 | -1.2% (inactive)
CC(C)C(=O)NCc1cc(-c2ccc(Cl)cc2)no1 | 0.2% (inactive)
Cc1ccc(NC(=O)CN2CCCCC2)c2c1CC(C)(C)O2 | -0.4% (inactive)
CC(C)OC(=O)CC(=O)CC(O)c1cccc([N+](=O)[O-])c1 (stereo not drawn) | -10.1% (inactive)
Cc1cccc2sc(N(CCCN(C)C)C(=O)CCS(=O)(=O)c3ccccc3)nc12 | 90.8% (active)
Cc1ccc(C)c(NC(=O)CCC(=O)N/N=C2/CC(=O)CC(C)(C)C2)c1 | 3.3% (inactive)
COc1ccccc1NS(=O)(=O)c1ccc(C)c(C(=O)NCC(c2ccco2)N(C)C)c1 (stereo not drawn) | 3.6% (inactive)
COc1ccc(-c2cc(NC=O)c3ncc(-c4cc(OC)c(OC)c(OC)c4)n3c2)c(OC)c1 | 28.6% (inactive)
Cc1ccc(C(=O)O)cc1-c1ccc(/C=C2\SC(=O)N(CC(=O)Nc3ccc4c(c3)OCO4)C2=O)o1 | -0.4% (inactive)
CCn1nc(C(=O)NNS(=O)(=O)c2cc(/C=C/C(=O)O)cc(OC)c2OC)c2ccccc2c1=O | 1.1% (inactive)
CCc1ccc(-c2cc3c(=O)n(CC(=O)NCCCN4CCN(Cc5ccccc5)CC4)nc(C)n3n2)cc1 | 57.5% (active)
OC(COCC1COc2ccccc2O1)CN1CCN(c2ccc(F)cc2)CC1 (stereo not drawn) | -15.5% (inactive)
COc1ccc(C(=O)NCC2CCCO2)cc1S(=O)(=O)NCc1ccc(Cl)cc1 (stereo not drawn) | -5.7% (inactive)
COc1cc(NC(=O)C2CC(c3ccccc3O)=NO2)c(OC)cc1Cl (stereo not drawn) | -9.5% (inactive)

Structure (SMILES) | inhibition
COc1ccccc1CN1CCN(Cc2cc(OC)c(OC)cc2OC)CC1 | 4.3% (inactive)
Cc1cc(F)ccc1NC(=O)C(C)n1c2ccccc2c2nc(=O)cc(C)n21 (stereo not drawn) | 0.1% (inactive)
Cc1ccc(NC(=S)N(CCCN2CCCC2)Cc2cccn2Cc2ccc(Cl)cc2)cc1 | 75.2% (active)
COc1ccc(-c2oc3ncnc(NCCCO)c3c2-c2ccc(OC)cc2)cc1 | 70.3% (active)
CCC(C(=O)NCc1cccnc1)n1nc(C)c2sc3ccccc3c2c1=O (stereo not drawn) | 5.3% (inactive)
O=C(CNCc1ccc(Cl)cc1)Nc1cccc(C(=O)O)c1 | 2.8% (inactive)
CC(=O)NCC(=O)N(Cc1ccco1)C1(C(=O)NC2CCCC2)CCCCC1 | 4.1% (inactive)
Cc1oc(-c2cccc(Cl)c2)[n+]([O-])c1C | 8% (inactive)
CC(=O)N1C[C@@H](CO)[C@@H](N(C)C(=O)c2ccco2)C[C@H]1c1ccccc1 | -2% (inactive)
COc1ccc(-c2csc(Nc3ccc(O)cc3)n2)cc1 | 67.8% (active)
CCN1C(=O)[C@H]2[C@@H](c3ccc(SC4CCCCC4)c(OC)c3)N[C@@](Cc3ccccc3)(C(=O)OC)[C@H]2C1=O | -2.9% (inactive)
Cc1ccccc1CN1C[C@@H]2C[C@@H](c3cn(C)nc3-c3ccccc3)N3CCC[C@@]23C1=O | 82.4% (active)
O=C(CCc1nnc2ccc(NCc3ccccc3Cl)nn12)NCC1CCN(C2CCCC2)C1 (stereo not drawn) | -2.5% (inactive)
COCCc1nn2c(=O)cc(COC(=O)c3cc(OC)c(OC)c(OC)c3)nc2s1 | -0.5% (inactive)
COC(=O)[C@H](C)[C@H]1C[C@]1(C)[C@H](NC(=O)OCc1ccccc1)c1ccccc1 | 5.6% (inactive)
COC(=O)c1ccccc1NC(=O)CSc1nc2c(c(=O)[nH]1)CCC2 | 8.6% (inactive)
Cc1cccc(N2CCN(C(=O)c3cccc(N4C(=O)C5C6C=CC(C6)C5C4=O)c3)CC2)c1C (stereo not drawn) | -1.1% (inactive)
COc1cccc(NC(=O)C2c3cc(OC)c(OC)cc3C(=O)N(C)C2c2cccnc2)c1 (stereo not drawn) | 1.8% (inactive)
CCOc1ccc(CN2CCN(Cc3c[nH]c4ccccc34)CC2)cc1 | 35.2% (inactive)
O=C(Nc1ccc(Cl)cc1)Nc1nnc(/C=C/c2ccccc2)s1 | 70.9% (active)

Structure (SMILES) | inhibition
COc1cc(C(=O)NCc2nnc(SCC(=O)Nc3nc4ccc(C)cc4s3)o2)cc(OC)c1OC | -6.4% (inactive)
OCCNc1nc(Nc2ccc(Cl)c(Cl)c2)nc2ccccc12 | 57.7% (active)
CCN1CCN(CCNC(=O)c2ccc3c(c2)NC(=O)/C(=C\c2cccc(Cl)c2)S3)CC1 | 10.1% (inactive)
Cc1nc(-c2ccc(Cl)cc2)sc1C1(C)CC(c2ccc(Br)cc2)=NO1 (stereo not drawn) | 56.1% (active)
COc1cc(OC)cc(-c2c(-c3ccc(F)cc3)c3cc(-c4ccc5cc[nH]c5c4)ccc3n2C)c1 | -0.5% (inactive)
CC(NC(=O)CN(C)S(=O)(=O)c1ccc(F)cc1)C1CC2CCC1C2 (stereo not drawn) | 0.1% (inactive)
CC1CCN(c2ccc([N+](=O)[O-])cc2C(N)=O)CC1 | 60.4% (active)
CC(C)CN1CC(C)C(=O)N(c2ccccc2)C1=S (stereo not drawn) | 1.4% (inactive)
CC1CCC(NS(=O)(=O)c2ccc3c(c2)CC(=O)N3)CC1 (stereo not drawn) | -3.8% (inactive)
C(=C\c1ccccc1)/CSc1nnc(-c2cccnc2)n1Cc1ccco1 | -1% (inactive)
CCOc1ccc(/C=C/C(=O)OCC(=O)c2ccccc2OC)cc1OC | -4.4% (inactive)
CCOC(=O)CCCNC(=O)CN1C(=O)NC(CCc2ccccc2)C1=O (stereo not drawn) | -0.3% (inactive)
CCn1c(O)c2ccc(C(=O)N=NC(=O)c3cccnc3)cc2c1O | -0.4% (inactive)
COc1ccccc1CC(NC(C)=O)C(=O)NC1CCN(C(=O)Nc2ccccc2Cl)CC1 (stereo not drawn) | 6.8% (inactive)
O=C(CCS(=O)(=O)c1ccccc1)NC1CCCC1 | -1.3% (inactive)
CCOc1ccc(Cl)cc1-c1cc(C(=O)NCc2cccs2)[nH]n1 | 66.5% (active)
NC(=S)NN=C1CCCC(C(F)(F)F)C1 (stereo not drawn) | -3% (inactive)
CCCCN1C(=O)/C(=C(/C#N)C(N)=O)c2ccccc21 | -1.7% (inactive)
